High-throughput results as filed in PubChem.
FBW7 activator: activators of human E3 ligase FBW7 | Q969H0 | AlphaScreen FBW7–phospho-cyclin E peptide binding, activator screen | normalized activity (activation), % at 26.1 µM | 650,000 tested, 0.13% active; in the data active means normalized activity above about 1.9%;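 further: purified mutant Fbw7 with reduced substrate affinity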
Target sequence (Q969H0 whole entry, looked up): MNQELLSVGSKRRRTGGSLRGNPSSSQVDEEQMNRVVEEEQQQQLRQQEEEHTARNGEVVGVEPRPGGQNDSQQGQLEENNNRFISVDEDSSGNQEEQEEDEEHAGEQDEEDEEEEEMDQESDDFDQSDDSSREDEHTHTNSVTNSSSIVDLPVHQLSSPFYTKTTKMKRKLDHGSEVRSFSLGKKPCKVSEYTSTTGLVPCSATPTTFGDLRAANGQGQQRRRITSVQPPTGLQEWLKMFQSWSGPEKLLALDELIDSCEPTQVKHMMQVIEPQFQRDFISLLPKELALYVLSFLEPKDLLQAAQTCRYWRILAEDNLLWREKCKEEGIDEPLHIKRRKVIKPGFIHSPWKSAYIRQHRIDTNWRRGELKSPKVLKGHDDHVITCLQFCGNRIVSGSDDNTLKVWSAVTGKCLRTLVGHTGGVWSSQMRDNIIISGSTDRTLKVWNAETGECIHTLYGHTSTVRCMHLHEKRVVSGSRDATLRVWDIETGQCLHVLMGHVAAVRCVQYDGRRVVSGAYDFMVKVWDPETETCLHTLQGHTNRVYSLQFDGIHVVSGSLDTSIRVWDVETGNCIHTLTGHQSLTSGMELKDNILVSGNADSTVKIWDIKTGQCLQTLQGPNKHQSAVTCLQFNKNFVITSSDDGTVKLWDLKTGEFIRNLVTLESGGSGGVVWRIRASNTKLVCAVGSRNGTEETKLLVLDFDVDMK
GPR151 ag: activators of human GPR151; Q8TDV0; PathHunter beta-arrestin GPR151 cells, luminescence; activation, % at 11.2 µM; 650,000 tested, 1% active; AID 1508602; in the data active means activation above about 4.9%
MITF primary: inhibitors of human MITF; O75030; AlphaScreen MITF homodimerization, bead proximity signal; inhibition, % at 2.6 µM; 650,000 tested, 0.91% active; AID 1259374; in the data active means inhibition above about 50%
TEAD-YAP block: TEAD-YAP interaction inhibition; inhibition, % at 9.12 µM; AID 1259422; 640,000 tested, 1.4% active; HEK-TIYL cells, TEAD-Gal4/YAP UAS-luciferase luminescence; in the data active means inhibition above about 32%
A number is an active result; 0 = inactive; ! = a repeat was not active. Only some compounds are listed: those with a hit (about 3.5% of all), similar ones and a draw of the others.

SMILES	FBW7 activator	GPR151 ag	MITF primary	TEAD-YAP block
Fc1cccc(CN2CCC(N3CCCCC3)CC2)c1	0	0	0	0
CCCN(CCC)C1=CC(=O)C(C)=CC1=O	0	0	65	0
CN1CCN(c2ccc(-c3cccc(C(=O)NCc4nc5ccccc5[nH]4)n3)cc2)CC1	0	0	0	49
COC(=O)c1cn[nH]c1NC(=S)Nc1ccc(Br)cc1	0	0	0	38.6
CN1/C(=C/C(=C/c2sc3ccccc3[n+]2C)C2CCC2)Sc2ccccc21	0	0	0	72
O=C(Nc1ccc2oc(-c3ccccc3F)nc2c1)c1cc([N+](=O)[O-])ccc1Cl	0	0	0	32
COc1ccc(C(=O)c2ccc(OC)c(OC)c2)cc1OC	0	0	0	0
COc1cccc2cc(-c3cn4ccccc4n3)c(=O)oc12	0	0	0	42
CS(=O)(=O)CCOC(=O)c1cccc(Br)c1	0	0	0	0
N#C/C(=C\c1ccc(Cl)c([N+](=O)[O-])c1)C(=O)NCc1ccco1	0	0	0	0
CCOc1cc(C=C2C(=O)OC3(CCCC3)OC2=O)cc(I)c1O	0	0	0	0
O=C(Nc1ccc(Br)cn1)c1ccccc1[N+](=O)[O-]	0	0	0	54.5
COc1ccc(-c2nc(NCc3nc4ccccc4[nH]3)c3ncn(C(C)C)c3n2)cn1	0	0	0	48
COc1ccc(C2NC(=O)NC(C)=C2C(=O)OCc2ccc3c(c2)OCO3)cc1 (stereo unspecified)	0	0	0	67
CCc1ccc2c(c1)cc(CN(Cc1ccco1)C(=O)C1CC1)c1nnnn12	0	0	0	0
Fc1ccc(-c2cnc(N3CCC4(CC3)OCCO4)nc2)cc1	0	0	0	43
Oc1c(C(c2ccc(Cl)cc2)N2CCOCC2)ccc2cccnc12 (stereo unspecified)	0	0	0	77.5
O=C(CSc1nc2ccc(NC(=O)Cc3cccc4ccccc34)cc2s1)NCCc1ccccc1	0	0	0	0
COc1cc(/C=C2\C(=O)ON=C2C)ccc1OCCc1ccccc1	0	0	0	38
CCOC(=O)c1[nH]c(C)c(C(=O)Nc2cccc(F)c2)c1C	0	0	0	42.6
O=C(CSC1Nc2sc3c(c2C(=O)N1c1ccccc1)CCCCC3)c1ccccc1 (stereo unspecified)	0	0	0	0
CCC(CO)Nc1ccc2ncc(-c3ccc(C(C)=O)s3)n2n1 (stereo unspecified)	0	0	0	47
CCOc1ccc2c(-c3cc4ccccc4oc3=O)cc(=O)oc2c1	0	0	0	0
COc1ccc(-c2nc(CSCC(=O)NC3CCCCCC3)c(C)o2)cc1	0	0	0	0
COc1ccc(/C=N/Nc2ncnc3nc[nH]c23)cc1O	0	0	0	36.9
SMILES	FBW7 activator	GPR151 ag	MITF primary	TEAD-YAP block
COc1ccc(C(=O)[C@@H]2[C@@H](c3ccc(OC)cc3)C(C#N)(C#N)[C@H]3C=Cc4ccccc4N23)cc1	0	0	0	63
COCCNC(=O)CC(=O)N/N=C/c1cccc(OC)c1O	0	0	0	0
O=C(O)/C=C/c1cccc(-c2cnn3c(N4CCC[C@H]4CO)ccnc23)c1	0	0	0	50
O=C1CCCN1CCCNc1nc(Nc2cccnc2)nc2c1ncn2-c1ccsc1	0	0	0	47
O=C1NC(=O)N(c2cccc(F)c2)C(=O)/C1=C\C=C\c1ccco1	0	0	0	0
Cc1ccc(-c2nc(Nc3ccccc3)s[n+]2CS(=O)(=O)c2ccccc2)cc1	0	0	0	66
Fc1cc(-c2ccnc(Nc3ccc(-n4cnc(N5CCOCC5)n4)cc3)n2)cc(N2CCOCC2)c1	0	0	0	57.1
CCOC(=O)C(C#N)C1(O)C(=O)c2ccccc2C1=O (stereo unspecified)	0	0	56.8	0
O=C(Nc1ccc(-c2ccn[nH]2)cc1)c1cccnc1	0	0	0	79
O=C1NC2(CCN(Cc3cccc4cccnc34)CC2)Oc2ccccc21	0	0	0	0
COc1cccc(C2CC(c3cccs3)=NN2C(=O)CSc2nnc(CNC(=O)c3cccc(F)c3)n2-c2ccccc2)c1OC (stereo unspecified)	0	0	0	0
O=C(Nc1nc2ccccc2s1)c1ccc(Cl)cc1Cl	0	0	0	81
O=C(N/N=C/c1ccc(Br)s1)c1ccncc1	0	0	0	36
COc1cc(/C=C(\C#N)c2cccc(C#N)c2)c([N+](=O)[O-])cc1OC	0	0	0	0
CCOC(CNS(=O)(=O)c1ccc2c(c1)oc(=O)n2C)OCC	0	0	0	0
O=C(CCCCCn1c(SCc2ccc([N+](=O)[O-])cc2)nc2ccsc2c1=O)NCCc1ccccc1	0	0	0	0
c1ccc2[nH]c(SN3CCCC3)nc2c1	0	0	0	0
Cc1c(C(=O)Nc2nc3ccccc3s2)sc2nc[nH]c(=O)c12	0	0	0	0
O=C(NCCc1ccccc1)C1(S(=O)(=O)c2ccc(Cl)cc2)CC1	2.0	0	0	0
O=C(CCC1CCCN(C(=O)C[n+]2cc(=O)o[nH]2)C1)NCc1ccc(F)c(F)c1 (stereo unspecified)	0	0	0	0
COc1ccc(-c2ccc(C(=O)NC3CCOC(C)(C)C3)c(N3CCSCC3)n2)cc1 (stereo unspecified)	0	0	0	0
CC(=O)Nc1cccc(C(F)(F)F)c1	0	0	0	0
COc1ccc(-c2cnc3ccc(NCc4ccco4)nn23)c(OC)c1	0	0	0	0
Cc1ccc(/C(C#N)=C\c2ccc3c(c2)OCCO3)cc1	0	0	0	56
Cc1ccc2c(c1)sc(=NC(=O)c1cccs1)n2C	0	0	0	74
SMILES	FBW7 activator	GPR151 ag	MITF primary	TEAD-YAP block
CN1C(=O)/C(=C2\SC(=S)N(CC(=O)O)C2=O)c2ccccc21	0	0	0	0
O=C(CN1C(=O)c2ccccc2C1=O)Oc1c(-c2ccccc2)oc2ccccc2c1=O	0	0	0	0
CC(=O)c1c(C)n(-c2ccc(N(C)C)cc2)c2ccc(O)cc12	0	0	0	40
O=c1[nH]c(CN2CCCCC2)nc2sc3c(c12)CCC3	0	0	0	0
CCCCOc1ccc(Nc2cc(C)nc3ccc(Cl)cc23)cc1	0	0	0	0
CC1(C)CC(N2CCCC2)=CC(=[N+]2CCCCC2)C1	0	0	0	70.1
NC(=O)CSc1nnc(-c2ccc3c(c2)OCO3)o1	0	0	0	44.6
COc1ccc(/C=C/C(=O)Nc2nc(CN3CCc4ccccc4C3)cs2)cc1OC	0	0	0	45
O=C(COc1ccccc1-c1ccccc1)N/N=C/c1ccccn1	0	0	0	51.5
O=C(Nc1ccc(S(=O)(=O)N2CCC(c3nc4ccccc4[nH]3)CC2)cc1)c1ccccc1F	0	0	0	40
CCOC(=O)c1cnc2c(OC)cccc2c1NCCCN(CC)CC	0	0	0	82.8
CCOc1cc(C(=O)N2CCCC2)cc(Cl)c1OC	0	0	0	0
